Measurements published in PubChem BioAssay (EPA / NIEHS).
Where “and” joins values, the source holds several entries; their conditions need not be identical. Identical values can stand only once. Results filed as inconclusive are left out. More than one record can exist for a structure, and the calls need not agree. Calls of active or inactive are those of the source. Rule for the calls, unless noted: active = hit-call score of the fitted dose curve at least 0.9, where 1 is the maximum; inactive = score below 0.9.

Tests used:
[1] = BSK_LPS_PGE2: BioMAP Diversity Plus: LPS Assay for Prostaglandin E2 (PGE2) Biomarker Activity (AID 2283082); details: primary human HUVEC with PBMC; actives raise or lower the signal
Method in brief: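 PGE2 release measured by ELISA in an LPS-activated co-culture of human umbilical vein endothelial cells and peripheral blood mononuclear cells, read at 24 h post-dosing. DMSO served as baseline for bidirectional curve fitting.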

[2] = read-out: Macrophage colony-stimulating factor (MCSF), CSF1 (gene 1435); test: BSK_LPS_MCSF: BioMAP Diversity Plus: LPS Assay for Macrophage colony-stimulating factor (MCSF) Biomarker Activity (AID 2283083); details: primary human HUVEC with PBMC; actives raise or lower the signal
Method in brief: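 Compound is added to a human vascular primary co-culture of umbilical vein endothelium and blood mononuclear cells. After 24 h, M-CSF is quantified by ELISA. Signal changes are fitted in both directions against DMSO.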

[3] = read-out: Tissue Factor, F3 (gene 2152); test: BSK_LPS_TissueFactor: BioMAP Diversity Plus: LPS Assay for Tissue Factor Biomarker Activity (AID 2283084); details: primary human HUVEC with PBMC; actives raise or lower the signal
Method in brief: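 In this co-culture system of umbilical vein endothelium with PBMC, stimulated with LPS, cell-surface CD142 is detected by ELISA at 24 h. Endpoint values derive from bidirectional fitting, DMSO serving as baseline.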

[4] = read-out: Tumor necrosis factor (Homo sapiens) (UniProt P01375); test: BSK_LPS_TNFa: BioMAP Diversity Plus: LPS Assay for Tumour Necrosis Factor alpha (TNFa) Biomarker Activity (AID 2283085); details: primary human HUVEC with PBMC; actives raise or lower the signal;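 for AC50: TNFa protein level quantified by ELISA in the co-culture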
Method in brief: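 TNFa was quantified by ELISA in LPS-activated co-cultures of human endothelial cells and PBMC, 24 h post-dosing. Both increases and decreases versus DMSO were fitted.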

[5] = read-out: Vascular cell adhesion molecule 1 (VCAM1), VCAM1 (gene 7412); test: BSK_LPS_VCAM1: BioMAP Diversity Plus: LPS Assay for Vascular cell adhesion molecule 1 (VCAM1) Biomarker Activity (AID 2283086); details: primary human HUVEC with PBMC; actives raise or lower the signal
Method in brief: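 VCAM-1 quantified by ELISA in an LPS-activated co-culture of human endothelial cells and peripheral blood mononuclear cells, read 24 h post-treatment. Fitted in both directions versus DMSO; parallel SRB staining flags overt cytotoxicity.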

CD38, CD38 (gene 952) = test: BSK_SAg_CD38: BioMAP Diversity Plus: SAg Assay for CD38 Biomarker Activity (AID 2283087); details: primary human HUVEC with PBMC; actives raise or lower the signal
Method in brief: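 CD38 quantified by ELISA (fluorescence) in a superantigen-activated endothelial cell–PBMC co-culture at 24 h post-dose. Activity fitted in both directions relative to DMSO; parallel SRB and Alamar Blue cytotoxicity read-outs.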

CD40, CD40 (gene 958) = test: BSK_SAg_CD40: BioMAP Diversity Plus: SAg Assay for CD40 Biomarker Activity (AID 2283088); details: primary human HUVEC with PBMC; actives raise or lower the signal
Method in brief: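 Fluorescence ELISA read-out of CD40 from umbilical vein endothelium plus peripheral blood mononuclear cells, sampled 24 h after dosing. Values come from bidirectional curve fitting with DMSO as baseline.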

CD69, CD69 (gene 969) = test: BSK_SAg_CD69: BioMAP Diversity Plus: SAg Assay for CD69 Biomarker Activity (AID 2283089); details: primary human HUVEC with PBMC; actives raise or lower the signal;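 note: cell surface CD69 protein quantified by ELISA with fluorescence detection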
Method in brief: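 Endothelial/PBMC co-culture; chemical added; 24 h incubation; CD69 ELISA with fluorescence detection; bidirectional fit vs DMSO.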

[6] = read-out: Monocyte Chemoattractant Protein-1 (MCP1), CCL2 (gene 6347); test: BSK_SAg_MCP1: BioMAP Diversity Plus: SAg Assay for Monocyte Chemoattractant Protein-1 (MCP1) Biomarker Activity (AID 2283090); details: primary human HUVEC with PBMC; actives raise or lower the signal
Method in brief: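 Values derive from bidirectional fitting of ELISA-measured MCP1 against DMSO controls. Readings were taken 24 h after dosing human vascular endothelial cells co-cultured with peripheral blood mononuclear cells under superantigen stimulation.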

[7] = read-out: E-selectin (Homo sapiens) (UniProt P16581); test: BSK_SAg_Eselectin: BioMAP Diversity Plus: SAg Assay for Eselectin Biomarker Activity (AID 2283091); details: primary human HUVEC with PBMC; actives raise or lower the signal
Method in brief: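 Primary human endothelial cells and peripheral blood mononuclear cells were co-cultured and exposed to chemical for 24 hours. E-selectin levels were then quantified by ELISA, with bidirectional curve fitting normalised to DMSO controls.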

[8] = read-out: Monokine induced gamma interferon (MIG), CXCL9 (gene 4283); test: BSK_SAg_MIG: BioMAP Diversity Plus: SAg Assay for Monokine induced gamma interferon (MIG) Biomarker Activity (AID 2283092); details: primary human HUVEC with PBMC; actives raise or lower the signal
Method in brief: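 Measures CXCL9 protein by ELISA in a human vascular primary-cell co-culture (umbilical vein endothelium with PBMC) 24 h after chemical addition. Activity is scored up or down from the DMSO control.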

[9] = read-out: Interleukin-8 (IL8), CXCL8 (gene 3576); test: BSK_SAg_IL8: BioMAP Diversity Plus: SAg Assay for Interleukin-8 (IL8) Biomarker Activity (AID 2283094); details: primary human HUVEC with PBMC; actives raise or lower the signal
Method in brief: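 ELISA readout of IL-8 from a superantigen-activated endothelial/PBMC primary human co-culture, taken 24 h post-dosing and fitted in both directions against DMSO; parallel SRB total-protein staining flags overt cytotoxicity.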

[10] = BSK_SAg_Proliferation: Cell Proliferation Assessment in the BioMAP Diversity Plus: SAg Assay (AID 2283095); details: primary human HUVEC with PBMC;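 note: relative cell number as total protein by SRB absorbance in sub-confluent culture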
Method in brief: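 Relative cell number in the endothelial cell/PBMC co-culture was quantified at 96 h by SRB staining (0.1% SRB, 10% TCA fixation, read at 560 nm). Curves were fitted in both directions relative to DMSO baseline.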

[11] = BSK_SAg_SRB: Viability Assessment in the BioMAP Diversity Plus: SAg Assay (AID 2283096); details: primary human HUVEC with PBMC;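 note: cells read one day after compound addition; hits may be either gain or loss of signal compared with DMSO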
Method in brief: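 This overt-cytotoxicity endpoint quantifies protein in human endothelial/PBMC co-cultures at 24 h using SRB absorbance (560 nm) after trichloroacetic acid fixation. Values reflect signal change from the DMSO negative control, fitted bidirectionally.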

[12] = biological target: bovine Estrogen Receptor (ER), ESR1 (gene 407238) (UniProt P49884); test: NVS_NR_bER: NovaScreen (NVS) Nuclear Receptor Binding Assay for bovine Estrogen Receptor (ER) (AID 2283345; active = hit-call score of the fitted dose curve at least 0.9, where 1 is the maximum;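 note: actives lower the bound radioligand count which means they displace the ER ligand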)
bovine Estrogen Receptor (ER), ESR1 (gene 407238), sequence (P49884 whole entry, looked up): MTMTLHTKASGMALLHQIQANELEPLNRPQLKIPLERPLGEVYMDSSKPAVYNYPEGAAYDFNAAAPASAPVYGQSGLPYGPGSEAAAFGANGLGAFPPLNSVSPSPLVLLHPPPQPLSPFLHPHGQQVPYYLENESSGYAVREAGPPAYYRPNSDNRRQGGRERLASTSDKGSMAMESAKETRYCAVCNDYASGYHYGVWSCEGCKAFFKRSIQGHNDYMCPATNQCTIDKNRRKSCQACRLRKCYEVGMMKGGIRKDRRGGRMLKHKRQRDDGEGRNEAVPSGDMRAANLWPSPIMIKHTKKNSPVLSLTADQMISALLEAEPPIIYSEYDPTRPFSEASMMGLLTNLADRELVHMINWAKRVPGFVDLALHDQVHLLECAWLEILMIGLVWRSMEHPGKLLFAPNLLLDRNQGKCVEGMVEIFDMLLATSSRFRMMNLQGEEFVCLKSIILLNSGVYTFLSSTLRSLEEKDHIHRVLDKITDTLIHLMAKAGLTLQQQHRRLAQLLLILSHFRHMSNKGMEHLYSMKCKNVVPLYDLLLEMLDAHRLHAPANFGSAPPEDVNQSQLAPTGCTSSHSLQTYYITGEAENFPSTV
Method in brief: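 Scintillation counting of displaced radioligand gave the readout; bovine uterine membrane extract supplied the receptor. Measured 18 h post-dose, normalized to DMSO baseline. Single 25 uM duplicate screen preceded concentration-response follow-up.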

[13] = TOX21_p53_BLA_p2_viability: Viability Assessment in the Tox21 HCT-116 p53 Agonism Beta-lactamase Assay, Phase 2 (AID 2283591; active = hit-call score of the fitted dose curve at least 0.9, where 1 is the maximum;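 note: compound exposure lasted 16 h at 37 °C; actives lower the ATP signal meaning cytotoxicity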)
Method in brief: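 HCT-116 p53-bla cells (4000/well) rested 5 h at 37C, then received compounds in DMSO (217-fold dilution) for 16 h at 37C, 5% CO2. After the CCF4 read, CellTiter-Glo was added; ATP luminescence was read after 30 min at room temperature.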

[14] = TOX21_p53_BLA_p3_viability: Viability Assessment in the Tox21 HCT-116 p53 Agonism Beta-lactamase Assay, Phase 3 (AID 2283593; active = hit-call score of the fitted dose curve at least 0.9, where 1 is the maximum;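 note: cells exposed to compound for 16 h before reading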)
Method in brief: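 HCT-116 cells (4000/well) rested 5 h at 37C, then got DMSO compounds by pin tool (217-fold dilution) for 16 h at 37C, 5% CO2. After the bla read, CellTiter-Glo was added and luminescence read at 30 min, room temperature.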

[15] = TOX21_p53_BLA_p4_viability: Viability Assessment in the Tox21 HCT-116 p53 Agonism Beta-lactamase Assay, Phase 4 (AID 2283597; active = hit-call score of the fitted dose curve at least 0.9, where 1 is the maximum;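 note: hits lower the luminescence signal meaning cytotoxicity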)
Method in brief: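 Viability is taken as cellular ATP: after 16 h compound exposure of HCT116 cells and a 2 h room-temperature CCF4-AM substrate step, CellTiter-Glo reagent is added and luminescence is measured 30 min later.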

[16] = TOX21_p53_BLA_p5_viability: Viability Assessment in the Tox21 HCT-116 p53 Agonism Beta-lactamase Assay, Phase 5 (AID 2283600; active = hit-call score of the fitted dose curve at least 0.9, where 1 is the maximum)
Method in brief: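 Viability is taken from cellular ATP content, measured by luciferase luminescence in the same wells after the beta-lactamase ratio read. Cells are seeded at 4000 per well and exposed to DMSO-dissolved compounds, diluted 217-fold, for 16 h.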

Measured: AC50

Tumor necrosis factor (Homo sapiens), sequence (P01375 whole entry, looked up): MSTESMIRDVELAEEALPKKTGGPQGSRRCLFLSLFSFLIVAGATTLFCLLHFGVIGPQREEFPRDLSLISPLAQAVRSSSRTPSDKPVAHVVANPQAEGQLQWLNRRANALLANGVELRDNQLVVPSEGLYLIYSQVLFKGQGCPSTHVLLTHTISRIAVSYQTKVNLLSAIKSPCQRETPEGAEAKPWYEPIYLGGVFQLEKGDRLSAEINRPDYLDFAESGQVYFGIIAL
E-selectin (Homo sapiens), sequence (P16581 whole entry, looked up): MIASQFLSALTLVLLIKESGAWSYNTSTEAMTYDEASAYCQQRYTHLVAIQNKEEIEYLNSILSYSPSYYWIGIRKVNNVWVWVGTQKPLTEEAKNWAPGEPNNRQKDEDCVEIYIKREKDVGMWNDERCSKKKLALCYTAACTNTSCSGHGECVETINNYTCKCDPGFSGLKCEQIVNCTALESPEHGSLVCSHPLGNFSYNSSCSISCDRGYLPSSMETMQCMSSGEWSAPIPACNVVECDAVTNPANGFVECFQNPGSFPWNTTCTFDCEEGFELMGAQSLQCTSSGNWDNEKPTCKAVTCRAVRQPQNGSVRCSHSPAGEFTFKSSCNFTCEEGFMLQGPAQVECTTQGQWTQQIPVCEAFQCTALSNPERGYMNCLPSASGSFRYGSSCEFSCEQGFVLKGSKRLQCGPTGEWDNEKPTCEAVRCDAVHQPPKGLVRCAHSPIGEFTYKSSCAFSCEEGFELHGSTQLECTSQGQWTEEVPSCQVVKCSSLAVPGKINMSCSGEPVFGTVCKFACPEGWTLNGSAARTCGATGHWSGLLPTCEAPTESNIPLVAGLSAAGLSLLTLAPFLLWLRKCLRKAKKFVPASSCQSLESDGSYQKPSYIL

[Cd+2].[Cl-].[Cl-]
inactive: [1] | [3] | [4] | [8] | [11] | [12] | [14] | [15] | [16]
active: [2] 19.5 µM and 31.2 µM | [4] 33 µM | [5] 30 µM and 35.9 µM | CD38, CD38 (gene 952) 35.3 µM and 15.6 µM | CD40, CD40 (gene 958) 30.2 µM and 34.7 µM | CD69, CD69 (gene 969) 32.4 µM and 30.4 µM | [6] 33 µM and 34.4 µM | [7] 32.2 µM and 30.2 µM | [9] 34.9 µM and 31.4 µM | [10] 14 µM and 13.4 µM | [13] 67.9 µM and 68.1 µM | [14] 69.2 µM | [15] 68.6 µM | [16] 76.2 µM
